D3 antag – blocks the human D3 dopamine receptor | P35462 | D3R cells, DiscoveRx beta-arrestin luminescence, antagonist mode; hits give low values | max response, negative = inhibition, % | hit rate 2.5% among 360,000 | AID 652054; in the data active = max response below about -50%; inconclusive = no clear call, values can overlap the other calls; also: % is scaled to controls: 0 for no effect and ±100 for the full control effect
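Cells plated overnight at 1500 cells/well, then exposed to library compounds with dopamine controls for 90 minutes at 37 degrees C. DiscoveRx reagent added for 30–60 minutes at room temperature; luminescence read, quantitative HTS format.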
uPA surface inh – inhibitors of cell surface uPA generation. Potency, µM (titrated, usually from 38.3 µM), for inactives: at the top dose activity change, negative = inhibition, usual class: inhibitors. hit rate 0.31% among 330,000. AID 540303. cell surface uPA generation assay, qHTS; active = well fitted inhibition curve with a large enough effect; inconclusive = small, poorly fitted or top-dose-only effect; inactive = no such curve, though single readings can be large or run the other way; tested in mouse RAW 264.7 cells; also: potency is read from the fitted curve at half-maximal effect; % is scaled to controls: 0 for no effect and ±100 for the full control effect; nearly all actives have a fitted effect of over 55% in size
RGS4 inh – inhibitors of human regulator of G protein signaling 4 | Transcreener GDP fluorescence polarization, RGS4-accelerated GTP hydrolysis | hit rate 0.039% among 390,000 | Potency, µM (highest dose often 114 µM), for inactives: at the highest dose activity change, negative = inhibition, actives largely listed as inhibitors; active = well fitted inhibition curve with a large enough effect; inconclusive = small, poorly fitted or top-dose-only effect; inactive = no such curve, though single readings can be large or run the other way; also: potency is read from the fitted curve at half-maximal effect; % is scaled to controls: 0 for no effect and ±100 for the full control effect; nearly all actives have a fitted effect of over 75% in size
Target sequence (P49798 whole entry, looked up): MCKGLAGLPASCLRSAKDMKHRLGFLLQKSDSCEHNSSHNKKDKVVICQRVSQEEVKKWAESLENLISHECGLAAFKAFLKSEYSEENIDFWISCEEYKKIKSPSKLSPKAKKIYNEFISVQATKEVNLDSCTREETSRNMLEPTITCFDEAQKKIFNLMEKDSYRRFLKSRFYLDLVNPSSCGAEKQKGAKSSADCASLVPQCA
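MLSMR compounds (23 nl, pin-transferred) preincubated 10 min at room temperature with a 500nM (2x) first reagent, then RGS4 at 900nM (2x) plus Transcreener GDP mix added; fluorescence polarization (620/688 nm) read before and after 90 min at 30 °C.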
DRD3 agonist – agonists of human D3 dopamine receptor. P35462. AID 652048. D3R DiscoveRx beta-arrestin cells, luminescence, 90 min. hit rate 0.58% among 410,000. max activation, %; in the data active = max activation above about 30%; also: 0% is about no effect
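Cells at 1500/well, incubated overnight, then treated with pinned compounds (dopamine as control) for 90 min at 37 degrees C. DiscoveRx reagent added for 30 - 60 minutes at room temperature; luminescence read.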
Starred values were filed as active, the others as inactive; u = inconclusive; x = not tested or not shown; [ ] = another dose, or the depositor's remark. Compounds with a hit are over-represented: about 3.1% of the library has one in this group of screens.

SMILES	D3 antag	uPA surface inh	RGS4 inh	DRD3 agonist
COc1ccc(OC)c(C2C(C(=O)c3cccs3)=C(O)C(=O)N2c2cc(C)on2)c1 (configuration not stated)	-69*	7%	6%	4
COc1cccc(N2CCN(C(=O)c3cnn(C(C)(C)C)c3C3CCN(C(=O)OC(C)(C)C)CC3)CC2)c1	x	x	-14%	8
Fc1ccc2nc(N3CCOCC3)sc2c1	-16	-3%	5%	-7
CC(CN1CCOCC1)OC(=O)c1ccccc1 (configuration not stated)	-1	3%	-9%	0
CCCCN1C(=O)C(=O)NC[C@@H]1Cc1ccc(O)cc1	u	x	x	-8
CCCCn1c(SCC(=O)O)nc2ccccc21	-80*	-2%	35%	-11
O=C(NCc1ccncc1)/C(=N/O)c1ccccc1	-53*	7%	u	9
O=C(c1cccnc1)N1C2CCC1CC(O)(c1ccc(F)cc1)C2 (configuration not stated)	-57*	7%	2%	-28
CC(C)Cn1c(=S)[nH]c2ccccc2c1=O	4	-2%	8%	1
O=c1c(N=Nc2ccc(O)cc2)c(-c2ccccc2)[nH]n1-c1ccc([N+](=O)[O-])cc1	-70*	-8%	-19%	1
COc1ccc2cc(/C=C/C(=O)N3CCN(CC(=O)N4CCCCCC4)CC3)ccc2c1	13	2%	-36%	36*
CCCC[n+]1c2ccccc2cc2ccccc21	-94*	0%	u	2
O=C(Nc1nnc(C2CCCCC2)s1)C1CCN(C(=O)c2ccco2)CC1	x	x	8%	x
CCC(=O)Nc1ccc(N2CCN(Cc3ccccc3F)CC2)cc1	u	0%	-8%	-3
CCCCn1c(=O)[nH]c(=O)c2c1nc(CN1C(=O)c3ccccc3S1(=O)=O)n2CCC	17	0%	-19%	-1
CCOC(=O)N1CCN(C(=O)CNC(=O)c2nn(-c3ccc(OC)c(OC)c3)c(=O)c3ccccc23)CC1	10	4%	-4%	54*
COc1ccc([N+](=O)[O-])cc1N(CC(O)CN1CCCCC1)S(=O)(=O)c1ccccc1 (configuration not stated)	-22	-3%	23%	-14
CC(C)CN1CCC(=O)N([C@H](COc2ccccc2)c2ccccc2)CC1	-70*	-15%	16%	-60
O=C(N/N=C/c1ccc([N+](=O)[O-])o1)c1ccc2c(c1)OCO2	-8	4.5µM*	-1%	-5
O=S1(=O)N[C@@H](CC2CCCCC2)COc2cc(Br)ccc21	-8	1.6µM*	9%	-15
O=C(CCc1nc2ccccc2c(=O)[nH]1)Nc1ccc(F)cc1	-54*	-7%	-15%	-3
CC(=O)Nc1ccc(Nc2nc3c(S(=O)(=O)c4cccc(Cl)c4)nnn3c3ccsc23)cc1	x	x	-18%	1
CCOc1ccc2c(c1)C(C)=CC(C)(C)N2S(=O)(=O)c1ccc(F)cc1	-12	8.9µM*	-25%	-17
CNC(=S)N/N=C/c1ccc(C(C)C)cc1	-59*	-5%	-30%[11.4 µM]	2
O=C(CN1CCN(c2ccccc2)CC1)c1ccc2cc[nH]c2c1	-63*	-11%	-5%	2
SMILES	D3 antag	uPA surface inh	RGS4 inh	DRD3 agonist
CN(C)CCCNc1oc(/C=C/c2ccc(F)cc2)nc1C#N	x	x	21%	-5
CCOc1cc(CNCc2ccccn2)ccc1OCC(=O)NC1CCCCC1	-89*	-6%	-30%	-23
CC(C)c1ccccc1OCCCCCNCCO	-52*	-11%	-4%	-21
Cc1cccc(NC(=O)c2ccc(C(=O)Nc3cccc(C)c3C)cc2)c1C	x	x	u	2
CN(CCOCCOc1ccc(Cl)cc1Br)Cc1ccccc1	-64*	9%	-8%	-18
Cc1ccc(C(=O)Nc2nnc(S(=O)(=O)N3CCOCC3)s2)cc1	-57*	-2%	-19%	-9
CN(C)S(=O)(=O)N1C(=O)c2ccccc2C1=O	2	10%	11%	1

Screens: PubChem BioAssay, National Center for Advancing Translational Sciences (NCATS)
